Values joined by “and” are separate entries in the source; they are usually repeats but may differ in a detail not shown here. Equal values may be shown once. Where a name gives a salt, the structure may show the parent alone. ± gives the standard deviation of the averaged measurements. Whole data set: some 1,900 compounds, median “relative cell viability (CellTiter-Glo), compound alone” near 1, cut for the lowest 2% near 0.16. The list comes from a sample in which the lowest values are over-represented; it also holds similar structures and randomly drawn compounds.
These compounds were tested on Hep3B (assay: relative cell viability (CellTiter-Glo), compound alone (fraction); higher = more viable cells (less growth inhibition)). Settings: cabozantinib 0 µM; 4 days.

Compound	relative cell viability
c1ccc(NCc2ccc(CNc3ccccn3)cc2)nc1	1.09 ± 0.085
COc1cc([C@@H]2c3cc4c(cc3[C@@H](O[C@@H]3O[C@@H]5CO[C@@H](c6cccs6)O[C@H]5[C@H](O)[C@H]3O)[C@H]3COC(=O)[C@H]23)OCO4)cc(OC)c1O [Teniposide]	0.113 ± 0.0088
COc1cc([C@@H]2c3cc4c(cc3[C@@H](O[C@@H]3O[C@@H]5CO[C@@H](C)O[C@H]5[C@H](O)[C@H]3O)[C@H]3COC(=O)[C@H]23)OCO4)cc(OC)c1O [Etoposide]	1.22 ± 0.11
COc1cccc(C=NCCN=Cc2cccc(OC)c2[O-])c1[O-].[Cl-].[Mn+3]	1.04 ± 0.041
COc1ccc(-c2ccc3ncc4c(c3c2)n(-c2ccc(N3CCNCC3)c(C(F)(F)F)c2)c(=O)n4C)cn1	0.202 ± 0.013
Nc1ccc(-c2ccc3ncc4ccc(=O)n(-c5cccc(C(F)(F)F)c5)c4c3c2)cn1 [Torin 2]	0.147 ± 0.014
CN1C(=O)C(Cc2c[nH]c3ccccc23)NC1=S (stereo not given) [Necrostatin-1]	1.154 ± 0.0058
CCn1c(N)c(C(=O)NC)c(=O)c2ccc(C#CC(C)(O)COC)nc21 (stereo not given)	0.951 ± 0.15
Cc1ccc(-n2sc(=O)n(Cc3ccc(F)cc3)c2=O)cc1	1.03 ± 0.086
C=CC(=O)Nc1cc(Nc2nccc(-c3c[nH]c4ccccc34)n2)c(OC)cc1N(C)CCN(C)C	0.913 ± 0.049
O=C(NC[C@H](O)CN1CCc2ccccc2C1)c1cc(NC2COC2)ncn1	1.09 ± 0.029
Cn1c(Nc2ccc(C(F)(F)F)cc2)nc2cc(Oc3ccnc(-c4ncc(C(F)(F)F)[nH]4)c3)ccc21	0.9528 ± 0.0094
CN[C@@H](C)C(=O)N[C@H](C(=O)N1CCC[C@H]1C(=O)Nc1snnc1-c1ccccc1)C1CCCCC1	0.229 ± 0.13
CC[C@@H]1/C=C(\C)C[C@H](C)C[C@H](OC)[C@H]2O[C@@](O)(C(=O)C(=O)N3CCCC[C@H]3C(=O)O[C@H](/C(C)=C/[C@@H]3CC[C@@H](O)[C@H](OC)C3)[C@H](C)[C@@H](O)CC1=O)[C@H](C)C[C@@H]2OC [Ascomycin (FK520)]	1.16 ± 0.12
O=C(O)c1ccccc1 [Benzoic Acid]	1.26 ± 0.07
CN(NC(=O)CC(=O)NN(C)C(=S)c1ccccc1)C(=S)c1ccccc1 [Elesclomol (STA-4783)]	0.0115 ± 0.0045
O=C(O)CCNC(=O)c1ccccc1 [Betamipron]	0.9 ± 0.089
COc1cc(N2CCC(N3CCN(C)CC3)CC2)ccc1Nc1ncnc(Nc2ccccc2S(=O)(=O)C(C)C)n1	0.887 ± 0.056
Cc1cc(Nc2ccc(NC(=O)c3ccc(Nc4ccnc5ccccc45)cc3)cc2)nc(N)n1	0.227 ± 0.023
CN(C)CCCNC(=O)c1ccc(-c2cc(O)c3ncccc3c2)cc1	0.898 ± 0.27
CC(C)(CO)c1cc2cc(NC(=O)C3(c4ccc5c(c4)OC(F)(F)O5)CC3)c(F)cc2n1C[C@@H](O)CO	1.14 ± 0.18
Cc1ccc(NC(=O)C2(c3ccc4c(c3)OC(F)(F)O4)CC2)nc1-c1cccc(C(=O)O)c1 [VX-809 (Lumacaftor)]	0.144 ± 0.025
C[C@]1(c2nc3c(C(N)=O)cccc3[nH]2)CCCN1 [Veliparib (ABT-888)]	1.02 ± 0.44
CN1CCN(C2CCN(C(=O)Nc3cc(Oc4ccc(NC(=O)C5(C(=O)Nc6ccc(F)cc6)CC5)c(F)c4)ccn3)CC2)CC1 [Golvatinib (E7050)]	1.15 ± 0.079
COc1ccc(-c2cc(=O)c3c(O)cc(O)cc3o2)cc1O [Diosmetin]	1.35 ± 0.14
O=c1cc(CN2CCOCC2)occ1OCCCCCSc1ccnc2cc(C(F)(F)F)ccc12	1.29 ± 0.14
CC/C(=C(\c1ccccc1)c1ccc(OCCN(C)C)cc1)c1ccccc1 [Tamoxifen Citrate]	1.26 ± 0.064

Compound	relative cell viability
CC/C(=C(\c1ccc(O)cc1)c1ccc(OCCNC)cc1)c1ccccc1 [Endoxifen HCl]	1.16 ± 0.081
CN(C)Cc1c(C(=O)NCCOc2ccc(C(=O)NO)cc2)oc2ccccc12	0.153 ± 0.054
O=C(Nc1c[nH]nc1-c1nc2ccc(CN3CCOCC3)cc2[nH]1)NC1CC1	0.3 ± 0.036
O=[N+]([O-])c1ccc2c(c1)S(=O)(=O)C=C2 [Stattic]	1.03 ± 0.043
N#Cc1cc(CN2CCC(Nc3ncnc4sc(Cl)cc34)CC2)ccc1F	1.42 ± 0.079
C[C@]12CC[C@@H]3c4ccc(OC(=O)c5ccccc5)cc4CC[C@H]3[C@@H]1CC[C@@H]2O [Estradiol Benzoate]	1.19 ± 0.14
CCN(CC)Cc1ccc2cc(COC(=O)Nc3ccc(C(=O)NO)cc3)ccc2c1 [Givinostat (ITF2357)]	0.156 ± 0.0025
CCN(CC)CCNC(=O)c1ccc(N)cc1 [Procainamide HCl]	0.954 ± 0.032
COc1ccc(Cn2ccc3ccc(C(=O)NO)cc32)cc1	0.909 ± 0.14
OCc1ccc(O[C@@H]2O[C@H](CO)[C@@H](O)[C@H](O)[C@H]2O)cc1 [Gastrodin]	1.354 ± 0.0026
CN(C)Cc1cccc(N/C(=C2\C(=O)Nc3cc(C(N)=O)ccc32)c2ccccc2)c1	0.7302 ± 0.0057
COC(=O)c1ccc2c(c1)NC(=O)/C2=C(\Nc1ccc(N(C)C(=O)CN2CCN(C)CC2)cc1)c1ccccc1 [Nintedanib (BIBF 1120)]	0.761 ± 0.038
CCS(=O)(=O)Nc1ccc2c(c1)/C(=C(/Nc1ccc(CN3CCCCC3)cc1)c1ccccc1)C(=O)N2 [Hesperadin]	0.112 ± 0.0022
CCCCN(Cc1ccc(C(=O)NO)cc1)C(=O)Nc1ccccc1 [Nexturastat A]	1.06 ± 0.17
CC(=O)Nc1ccc(C(=O)Nc2ccccc2N)cc1 [CI994 (Tacedinaline)]	1.17 ± 0.1
CC(C)[C@H](C(=O)Nc1ccc(C(=O)NO)cc1)c1ccccc1	0.138 ± 0.015
CCn1cc(-c2ccnc3[nH]c(-c4cccc(CN(C)C)c4)cc23)c(-c2ccc(NC(=O)N(C)C)cc2)n1	0.94 ± 0.099
COc1ccccc1-c1cc(Nc2cccc(CS(N)(=O)=O)c2)ncn1	1.11 ± 0.029
CN(C)C(=O)Nc1cccc(-c2ccc(N(C)C)cc2)c1 [Atglistatin]	1.37 ± 0.12
O=C(Nc1cc(C(F)(F)F)ccc1N1CCCCC1)c1ccncc1	1.07 ± 0.016
CC(C)n1nc(-c2ccc3oc(N)nc3c2)c2c(N)ncnc21	0.387 ± 0.022
CC1(C)CCC[C@]2(C)[C@H]3CC(=O)O[C@]3(C)CC[C@@H]12 [Sclareolide]	0.9838 ± 0.007
Cc1c(CN2CCN(C(=O)[C@H](C)O)CC2)sc2c(N3CCOCC3)nc(-c3cnc(N)nc3)nc12	0.546 ± 0.022
COc1ccc(-c2nc(N3CCOCC3)c3sc(CN(C)c4ncc(C(=O)NO)cn4)cc3n2)cn1	0.132 ± 0.013
CS(=O)(=O)N1CCN(Cc2cc3nc(-c4cccc5[nH]ncc45)nc(N4CCOCC4)c3s2)CC1	1.17 ± 0.013
Cc1c(Cc2ccc3ccccc3n2)c2cc(F)ccc2n1CC(=O)O	1.08 ± 0.055
CN1C(C(=O)Nc2ccccn2)=C(O)c2sccc2S1(=O)=O [Tenoxicam]	1 ± 0.051

Compound	relative cell viability
O=C(COc1ccc(C(=O)c2ccccc2)cc1)NC1CCN(Cc2ccccc2)CC1 [AdipoRon]	0.881 ± 0.096
CN1CCN(c2ccc3nc(-c4c(N)c5c(F)cccc5[nH]c4=O)[nH]c3c2)CC1 [Dovitinib (TKI-258) Dilactic Acid]	0.6208 ± 0.0046
CN1CCN(c2ccc3nc(-c4c(N)c5c(F)cccc5[nH]c4=O)[nH]c3c2)CC1 [Dovitinib (TKI258) Lactate]	0.67 ± 0.011
CN1CCN(c2ccc3nc(-c4c(N)c5c(F)cccc5[nH]c4=O)[nH]c3c2)CC1 [Dovitinib (TKI-258, CHIR-258)]	0.85 ± 0.018
Cc1ccc(C(=O)c2cc(O)c(O)c([N+](=O)[O-])c2)cc1 [Tolcapone]	1.05 ± 0.076
C=CC(=O)Nc1ccc2ncnc(Nc3cccc(Br)c3)c2c1	1.48 ± 0.24
NC(=S)N/N=C/c1ncccc1N [Triapine]	1.17 ± 0.017
COc1cc(Nc2ncc(F)c(Nc3ccc4c(n3)N(COP(=O)(O)O)C(=O)C(C)(C)O4)n2)cc(OC)c1OC [Fostamatinib (R788)]	0.843 ± 0.025
C/C(=C\c1ccc(C(=O)O)cc1)c1ccc2c(c1)C(C)(C)CCC2(C)C [TTNPB (Arotinoid Acid)]	1.11 ± 0.1
CO[C@H]1C[C@@H]2CC[C@@H](C)[C@@](O)(O2)C(=O)C(=O)N2CCCC[C@H]2C(=O)O[C@H]([C@H](C)C[C@@H]2CC[C@@H](OP(C)(C)=O)[C@H](OC)C2)CC(=O)[C@H](C)/C=C(\C)[C@@H](O)[C@@H](OC)C(=O)[C@H](C)C[C@H](C)/C=C/C=C/C=C/1C [Ridaforolimus (Deforolimus, MK-8669)]	1.07 ± 0.074
CC(=O)Nc1ccccc1 [Acetanilide]	1.17 ± 0.044
CC1=CC(=O)c2ccccc2C1=O [Menadione]	0.9362 ± 0.0074
CC(C)(C)C(=O)Nc1ccc2c(c1)C(=O)C(=O)c1ccccc1-2	0.0728 ± 0.012
NC(=O)CCCSc1nc(N)nc(-c2c(Cl)cc3c4c(cccc24)COC3)n1	0.19 ± 0.026
Cc1[nH]c2ccccc2c1CCNC(=O)c1cccs1	1.19 ± 0.067
O=C(/C=C/c1cccc(S(=O)(=O)Nc2ccccc2)c1)NO [Belinostat (PXD101)]	0.216 ± 0.019
Cc1[nH]c2ccccc2c1CCNCc1ccc(/C=C/C(=O)NO)cc1 [Panobinostat (LBH589)]	0.12 ± 0.019
Cn1cc(-c2ccncc2)c(-c2ccc(OCc3ccc4ccccc4n3)cc2)n1	1.13 ± 0.025
COc1cc(Br)c(Nc2nc(-c3c(C)nc4ncccn34)cs2)c(Br)c1	0.601 and 0.575
O=C(Nc1cc(C(F)(F)F)cc(C(F)(F)F)c1)c1cc(Cl)ccc1O	0.0996 ± 0.0025
CC(ONC(=O)c1cc(C(F)(F)F)cc(C(F)(F)F)c1)C(=O)Nc1ccc(Cl)cc1 (stereo not given)	1.02 ± 0.094
O=C(Nc1ccccc1)c1ccccc1O [Salicylanilide]	1.147 ± 0.0051
CN1CCN(Cc2ccc(-c3cnc4[nH]cc(-c5ccc6[nH]ccc6c5)c4c3)cc2)CC1	0.791 ± 0.033
CCNC(=O)c1noc(-c2cc(Cl)c(O)cc2O)c1-c1ccc(OC)cc1	0.15572 ± 2.3e-05
CCNC(=O)c1noc(-c2cc(C(C)C)c(O)cc2O)c1-c1ccc(CN2CCOCC2)cc1	0.176 ± 0.04
CCNC(=O)c1[nH]nc(-c2cc(Cl)c(O)cc2O)c1-c1ccc(OC)cc1	0.348 ± 0.025
